The source of these data is PubChem BioAssay (Tox21).

Records with an inconclusive call do not appear. Entries that show only a call come without a potency. Activity calls are given as the source filed them. Calls follow the shape of the dose curve; as a rule, active = well fitted cell-killing curve with a large enough effect in the repeat runs; inconclusive = weak or mixed curves, or effect the other way; inactive = no such curve, though single readings can be large or run the other way.

A short description of the test: qHTS assay to identify small molecule antagonists of the peroxisome proliferator-activated receptor gamma (PPARg) signaling pathway - cell viability counter screen (AID 743194). Also: nearly all actives have a fitted effect of over 55% in size. To be noted: PPARg-bla HEK293H viability, CellTiter-Glo luminescence, 17 h; Potency: co-treated with 50 nM rosiglitazone; series mostly up to 62.6 µM. The source says:
U.S. Tox21 Program National Center for Advancing Translational Sciences [NCATS] NIH Chemical Genomics Center [NCGC] U.S. Environmental Protection Agency [EPA] National Institutes of Environmental Health Sciences [NIEHS] National Toxicology Program [NTP] U.S. Food and Drug Administration [FDA] Tox21 Assay Overview: The peroxisome proliferator-activated receptors (PPARs) are lipid-activated transcription factors of the nuclear receptor superfamily with three distinct subtypes namely PPAR alpha, PPAR delta (also called PPAR beta) and PPAR gamma (PPARg). All these subtypes heterodimerize with Retinoid X receptor (RXR) and these heterodimers regulate transcription of various genes. PPAR-gamma receptor (glitazone receptor) is involved in the regulation of glucose and lipid metabolism. To identify the compounds that activate PPAR-gamma signaling, GeneBLAzer PPAR gamma UAS-bla HEK293H cell line (Invitrogen, Carlsbad, CA, USA) containing a beta-lactamase reporter gene under the control of an Upstream Activator Sequence (UAS) was used to screen the Tox21 compound library. The cytotoxicity of the Tox21 compound library against the PPARg-bla cell line was tested in parallel by measuring the cell viability using CellTiter-Glo assay in the same wells.
Tox21 Assay Protocol Summary: PPARg-bla cells were dispensed at 3000 cells/5uL/well in 1536-well black wall/clear bottom plates using a Multidrop Combi (Thermo Fisher Scientific, Waltham, MA) dispenser. After the assay plates were incubated at 37 C and 5% CO2 for 5 h, 23 nL of compounds dissolved in DMSO, positive controls or DMSO only was transferred to the assay plate by a Pintool station (Kalypsys, San Diego, CA), followed by addition of 1ul Rosiglitazone (50 nM, final concentration in the wells). The assay plates were incubated at 37 C for 17 h, and then 1 uL of LiveBLAzerTM B/G FRET substrate was added using a Bioraptr Flying Reagent Dispenser (FRD) workstation (Beckman Coulter, Indianapolis, IN, USA). The assay plates were incubated at room temperature for 1 h and fluorescence intensity was measured by an Envision plate reader (PerkinElmer, Shelton, CT). For cell viability readout that measures cytotoxicity, 4 ul/well of CellTiter-Glo reagent was added into the assay plates using a Flying Reagent Dispenser. After 30 min incubation at room temperature, the luminescence intensity in the plates was measured using a ViewLux plate reader (PerkinElmer).
On to `CCCSC(=O)N(CCC)CCC`, for which the Potency entry was “inactive”.
Next, `ClC(Br)Br`: “inactive”; `CC(CCc1ccccc1)NC(C)C(O)c1ccc(O)cc1` (stereo not given): “inactive”; `N#CCBr`: “inactive”.
Next, `O=C(O)C(Br)CBr` (stereo not given): “inactive”.
For `CCCCc1ccc(O)cc1` the value was “inactive”.
Take `CN1CCC(N(Cc2ccccc2)c2ccccc2)CC1`: the Potency result is “inactive”.
For `CCCCOP(=O)(O)OCCCC` the value was “inactive”; for `COP(N)(=S)Oc1ccccc1C(=O)OC(C)C` (stereo not given), “inactive”; for `CCCSC(=O)Cl`, “inactive”.
Consider `CC1COC2(c3ccccc3Cl)c3cc(Cl)ccc3NC(=O)CN12` (stereo not given), for which the Potency entry is “inactive”.
Next, `Clc1ccccc1N1CCNCC1`: “inactive”.
For `N#Cc1c(Cl)cccc1Cl` the value was “inactive”.
Next, `Fc1cc(Br)ccc1CBr`: “inactive”.
In the case of `O=C1OC(=O)C2C1C1(Cl)C(Cl)=C(Cl)C2(Cl)C1(Cl)Cl` (stereo not given), the Potency entry was “inactive”.
Next, `CC(=O)Nc1cc([As](=O)(O)O)ccc1O`: “inactive”.
For `C#C[C@]1(O)C=C[C@H]2[C@@H]3CCC4=CC(=O)CC[C@@H]4[C@H]3CC[C@@]21CC` the value was “inactive”; for `CN(N=O)C(N)=O`, “inactive”; for `C=CCC1=C(C)[C@@H](OC(=O)[C@@H]2[C@@H](C=C(C)C)C2(C)C)CC1=O`, “inactive”.
For `O=C(O)c1ccc2[nH]cc(CCCCN3CC=C(c4ccccc4)CC3)c2c1` the value was “inactive”; for `Nc1cc2c3c(c1)C(c1ccccc1)=N[C@@H](NC(=O)c1cccnc1)C(=O)N3CC2`, “inactive”.
`O=C(Oc1ccc(Br)cc1)N1CCN2CCC1CC2`: the Potency result was “inactive”.
Next, `N#CC(CCc1ccc(Cl)cc1)(Cn1cncn1)c1ccccc1` (stereo not given): “inactive”; `CN/C(=N\[N+](=O)[O-])NCC1CCOC1` (stereo not given): “inactive”; `CC(Cl)(Cl)[N+](=O)[O-]`: “inactive”.
With `C[C@]12CC[C@H]3[C@@H](CCC4=CC(=O)CC[C@@]43C)[C@@H]1CC[C@@H]2C(=O)O`, the Potency result was “inactive”.
`COc1cc(OC)nc(Sc2cccc(Cl)c2C(=O)O)n1`: the Potency entry was “inactive”.
Turning to `O=[N+]([O-])c1cccc2cccnc12`, the Potency entry is “inactive”.
For `ClCC(Cl)(Cl)Cl` the value was “inactive”.
Next, `OC(c1ccc(F)cc1)(c1cncnc1)c1ccccc1Cl` (stereo not given): “inactive”; `CCC/C(=N\OCC)C1=C(O)CC(CC(C)SCC)CC1=O` (stereo not given): “inactive”; `CNC(=O)Oc1ccccc1C1OCCO1`: “inactive”.
On to `Cc1ccccc1CO[C@@H]1C[C@@]2(C(C)C)CC[C@]1(C)O2`, for which the Potency result was “inactive”.
For `C#CCN1C(=O)COc2cc(F)c(N3C(=O)C4=C(CCCC4)C3=O)cc21` the value was “inactive”; for `NC(=O)O`, “inactive”.
For `CN1CCC(O)(c2ccc(F)cc2)C(C(=O)c2ccc(F)cc2)C1` (stereo not given) the value was “inactive”.
Regarding `COc1cc2c(cc1OC)[C@@]13CCN4CC5=CCO[C@H]6CC(=O)N2[C@H]1[C@H]6[C@H]5C[C@H]43`, the Potency entry is “inactive”.
For `CC(C)CC(N(C)C)C1(c2ccc(Cl)cc2)CCC1` (stereo not given) the value was “inactive”; for `CCS(=O)(=O)CCSP(=O)(OC)OC`, “inactive”.
For `CNC(=O)O/N=C(\C)SC` the value was “inactive”.
